The results in this text go back to PubChem BioAssay (NCATS).

Values joined by “and” are separate entries in the source; they are usually repeats but may differ in a detail not shown here. Equal values may be shown once. Records with an inconclusive call do not appear. More than one record can exist for a structure, and the calls need not agree. Active and inactive are the calls of the source. Calls come from the whole dose curve; as a rule, active = well fitted inhibition curve with a large enough effect; inconclusive = small, poorly fitted or top-dose-only effect; inactive = flat fitted curve, though single readings scatter.

The test system of experiment [1] is CRL-7250. As to the kind of experiment: Cytotoxic Profiling of Annotated Libraries Using Quantitative High-Throughput Screening (AID 1296008). For max response: % is set by controls: 0 for no effect and ±100 for the full control effect. The conditions noted are these: Five cell lines viability, CellTiter-Glo ATP luminescence, 48-72 h; max response: stronger effect = lower value. A digest of the protocol:
(§1)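 Cells exposed to compounds for 48 or 72 hr at 37 degrees Celsius. Viability read as ATP-coupled luminescence with CellTiter-Glo after 10 min at room temperature.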
A general note: In ATP-based viability assays light output follows the ATP content of the culture.

For experiment [2], the system named is HEK293. The description is as above. The conditions noted are these: Five cell lines viability, CellTiter-Glo ATP luminescence, 48-72 h; max response: stronger effect = lower value. A digest of the protocol: as §1
Experiment [3] deals with HaCat. Described as above. The conditions noted are these: Five cell lines viability, CellTiter-Glo ATP luminescence, 48-72 h; max response: stronger effect = lower value. A digest of the protocol:
as §1

In experiment [4] the test system is KB-3-1. The description is as above. As to conditions: Five cell lines viability, CellTiter-Glo ATP luminescence, 48-72 h; max response: stronger effect = lower value. In a few lines:
as §1

For experiment [5], the system named is NIH3T3. Described as above. As to conditions: Five cell lines viability, CellTiter-Glo ATP luminescence, 48-72 h; max response: stronger effect = lower value. In a few lines: as §1
For experiment [6], the system named is MCC-13. As to the kind of experiment: qHTS assay to identify novel small-molecules to repurpose for Merkel cell carcinoma treatment (AID 1296009). As to conditions: MCC and control cell lines, CellTiter-Glo viability, 72 h; series mostly up to 46 µM. A digest of the protocol: (§2)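 Cells were incubated with compound for 72 hr at 37 degree celsius before CellTiter-Glo addition. Luminescence was normalized with no-cell wells as full cytotoxicity and DMSO as baseline.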

Experiment [7] deals with MCC-26. The experiment is described as above. The conditions noted are these: MCC and control cell lines, CellTiter-Glo viability, 72 h; series mostly up to 46 µM. A digest of the protocol: as §2
Experiment [8] relates to MKL-1. Described as above. As to conditions: MCC and control cell lines, CellTiter-Glo viability, 72 h; series mostly up to 46 µM. In a few lines: as §2
The subject of experiment [9] is MKL-2. The description is as above. As to conditions: MCC and control cell lines, CellTiter-Glo viability, 72 h; series mostly up to 46 µM. A digest of the protocol: as §2
For experiment [10], the system named is UISO. Described as above. The conditions noted are these: MCC and control cell lines, CellTiter-Glo viability, 72 h; series mostly up to 46 µM. A digest of the protocol: as §2
The subject of experiment [11] is WaGa. The experiment is described as above. As to conditions: MCC and control cell lines, CellTiter-Glo viability, 72 h; series mostly up to 46 µM. In a few lines: as §2
The test system of experiment [12] is PC49. As to the kind of experiment: qHTS profiling for inhibitors of Plasmodium falciparum proliferation (AID 504749). As to conditions: P. falciparum in erythrocytes, SYBR Green DNA, 72 h; series mostly up to 28.7 µM. In a few lines: (§3)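 Readout was DNA-dye fluorescence from lysed cultures, ex 485/em 535 nm. Parasitized red cells had grown 72 h with compound; data scaled between 0.29 uM artemisinin and DMSO wells and corrected using vehicle-only plates.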
In general terms: qHTS replaces the single test concentration by a dilution series.

Experiment [13] has as its system SC27B. Described as above. As to conditions: P. falciparum in erythrocytes, SYBR Green DNA, 72 h; series mostly up to 28.7 µM. In a few lines: as §3
The subject of experiment [14] is TAB109. The description is as above. The conditions noted are these: P. falciparum in erythrocytes, SYBR Green DNA, 72 h; series mostly up to 28.7 µM. In a few lines: as §3
The test system of experiment [15] is TAB113. The description is as above. As to conditions: P. falciparum in erythrocytes, SYBR Green DNA, 72 h; series mostly up to 28.7 µM. In a few lines:
as §3

For experiment [16], the system named is TAB165. The description is as above. As to conditions: P. falciparum in erythrocytes, SYBR Green DNA, 72 h; series mostly up to 28.7 µM. A digest of the protocol: as §3
Experiment [17] has as its system W2. The experiment is described as above. As to conditions: P. falciparum in erythrocytes, SYBR Green DNA, 72 h; series mostly up to 28.7 µM. A digest of the protocol:
as §3

Experiment [18] concerns HACAT. As to the kind of experiment: qHTS assay to identify novel small-molecules to repurpose for Merkel cell carcinoma treatment (AID 1296009). The conditions noted are these: MCC and control cell lines, CellTiter-Glo viability, 72 h. A digest of the protocol:
as §2

The subject of experiment [19] is NIH3T3. The description is as above. The conditions noted are these: MCC and control cell lines, CellTiter-Glo viability, 72 h; at 44.8 µM (top of the series) unless noted. A digest of the protocol: as §2
Note: nearly all actives have a fitted effect of over 60% in size.
Potency is the fitted concentration of half-maximal effect.

In the case of `O=C(O)C1CCCN(CCC=C(c2ccccc2)c2ccccc2)C1` (centres undefined), the molecule was called inactive in experiment [1]. Moreover, the max response was 3.73% (inactive) in experiment [2], -1.89% (inactive) in [3], 5.05% (inactive) in experiment [4] and 3.07% (inactive) in experiment [5]. For the same molecule, the Potency result in experiment [6], in experiment [7], in [8], in experiment [9], in experiment [10] and in [11] was “inactive” throughout.

As to `Nc1nc(N)c2nc(CNc3ccc(C(=O)NC(CCC(=O)O)C(=O)O)cc3)cnc2n1` (centres undefined), the Potency entry in experiment [12], in experiment [13], in experiment [14], in [15], in [16] and in experiment [17] was “inactive” throughout. Moreover, the Potency entry in experiment [8] and in experiment [9] was “inactive” in each case. For the same molecule, the Potency is 118 nM (active) in experiment [1], 132 nM (active) in [2], 33.2 nM (active) in [4] and 93.5 nM (active) in [5]. For the same molecule, in experiment [3], the max response is 4.29% (inactive).

Regarding `COc1ccc2cc3[n+](cc2c1OC)CCc1cc2c(cc1-3)OCO2`, the Potency is 2510 nM (active) in [12]; 1260 nM (active) in [13]; 631 nM (active) in experiment [14]; 1000 nM (active) in experiment [15]; 794 nM (active) in experiment [16]; 601 nM (active) in [17]. Further, the Potency in experiment [1] was 1.06 µM (active) and 4.18 µM (active); in experiment [2], 1.33 µM (active) and 1.05 µM (active); in experiment [4] it was 20.6 µM (active) and 13.2 µM (active); in [8] it was 1.88 µM (active) and 2.96 µM (active); in experiment [9], 841 nM (active) and 1.48 µM (active); in experiment [10], 9.44 µM (active) and 14.8 µM (active). Moreover, in experiment [11], the Potency was 2.09 µM (active). The max response in experiment [5] was -15.5% (inactive) and -8.88% (inactive). The Potency result in experiment [6] and in [7] was “inactive” throughout.

Consider `Cc1ncc([N+](=O)[O-])n1CCO`, for which the Potency entry in [12], in experiment [13], in experiment [14], in experiment [15], in experiment [16] and in [17] was “inactive” each time.

With `CC(=O)Oc1ccccc1C(=O)Nc1ncc([N+](=O)[O-])s1`, the Potency result in experiment [12], in [13], in [14], in [15], in experiment [16] and in experiment [6] was “inactive” throughout. Further, the Potency result in [7] and in [8] was “inactive” in each case. Moreover, the max response in experiment [2] was -13.9% (inactive); in experiment [4] it was -5.17% (inactive) and -18.8% (inactive). For the same molecule, the molecule was classed as inactive in [3], in experiment [5], in [18] (at 44.8 µM (top of the series)) and in experiment [18] (at 92 µM (top of the series)). Moreover, in experiment [19], the outcome is “inactive [at 92 µM]”. Besides, the Potency result in [11] was “inactive and 16.8 µM (active)”.

On to `CCc1c2c(nc3ccc(OC(=O)N4CCC(N5CCCCC5)CC4)cc13)-c1cc3c(c(=O)n1C2)COC(=O)[C@]3(O)CC`, for which the Potency result in experiment [12], in experiment [13], in experiment [14], in experiment [15] and in [16] was “inactive” in each case. Also, the Potency was 7.5 µM (active) and 1.05 µM (active) in experiment [2]; 23.7 µM (active) and 4.18 µM (active) in experiment [3]; 14800 nM (active) in experiment [5]; 16.8 µM (active) in experiment [7]; 1.88 µM (active) and 1.87 µM (active) in experiment [8]; 944 nM (active) and 296 nM (active) in experiment [9]. In addition, the Potency was 833 nM (active) in experiment [10]; 422 nM (active) and 662 nM (active) in experiment [11]. Also, the max response in experiment [4] was 43.3% (inactive).

For `C1CCC(C(CC2CCCCN2)C2CCCCC2)CC1` (centres undefined), the Potency in experiment [12] was 2820 nM (active); in [13], 7940 nM (active); in [14] it was 5620 nM (active); in [15], 6310 nM (active); in experiment [16], 10000 nM (active); in experiment [17] it was 1690 nM (active). Moreover, the Potency in experiment [2] was 26400 nM (active); in experiment [7], 21.1 µM (active) and inactive; in experiment [8] it was 6.68 µM (active); in [9], 2.37 µM (active) and 18.7 µM (active); in experiment [10], 16.8 µM (active) and inactive; in experiment [11], 21.1 µM (active). Also, in experiment [6], the Potency entry was “inactive”.
